Here are results for 14 compounds from PubChem BioAssay (Tox21).

A short description of assay [1]: qHTS assay for small molecules that induce genotoxicity in human embryonic kidney cells expressing luciferase-tagged ATAD5 (AID 651632). Note: nearly all actives have a fitted effect of over 15% in size. Note: potency is the fitted concentration of half-maximal effect. The gist of the method:
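Genotoxicity read-out via ATAD5-luciferase: HEK293T cells, 16 hr compound incubation at 37C, Amplite detection.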
Background: Quantitative high-throughput screening tests each substance at several concentrations.

Assay [2] can be described thus: qHTS assay for small molecule agonists of the p53 signaling pathway - cell viability (AID 651633; calls by dose curve; note: nearly all actives have a fitted effect of over 30% in size; note: potency is the fitted concentration of half-maximal effect). Summed up:
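p53RE-bla cells, seeded at 4,000 per well and rested 5 h at 37 C/5% CO2, received compounds in DMSO for 16 h at 37 C. CellTiter-Glo was then added, and luminescence was read after 30 min at room temperature to gauge cytotoxicity.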

A short description of assay [3]: qHTS assay for small molecules that induce genotoxicity in human embryonic kidney cells expressing luciferase-tagged ATAD5 - cell viability (AID 651634; calls by dose curve; note: nearly all actives have a fitted effect of over 25% in size; note: potency is the fitted concentration of half-maximal effect). The gist of the method:
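Live-cell protease activity (CellTiter-Fluor, fluorescence) indicates viability. HEK293T cells with luciferase-tagged ATAD5; 15.5 hr compound treatment at 37C.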

Assay [4] is described as follows: qHTS assay for small molecule disruptors of the mitochondrial membrane potential - cell viability (AID 720634; calls by dose curve;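 note: human HepG2 liver cancer cells; series mostly up to about 83 µM; nearly all actives have a fitted effect of over 20% in size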). The gist of the method: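 Human hepatoma HepG2 cells were treated for 1 hr with test chemicals, then given m-MPI dye and CellTiter-Glo. Cell viability reflects luminescence proportional to cellular ATP.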
A short description of assay [5]: qHTS assay for small molecule disruptors of the mitochondrial membrane potential (AID 720635). Note: potency is the fitted concentration of half-maximal effect. The gist of the method:
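HepG2 cells (2,000/well) attached overnight at 37C, then took compound for 1 hr at 37C, 5% CO2. Mito-MPS dye was added for 30 min; fluorescence was read at 490/535 nm (monomers) and 540/590 nm (aggregates).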

Assay [6] is described as follows: qHTS assay to test for compound auto fluorescence at 590 nm (red) in HepG2 cells (AID 720674). Summed up: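 Rose Bengal sodium served as the red fluorophore standard. HepG2 monolayers (overnight attachment, MEM with 10% FBS) were exposed to test compounds for 1 hr at 37 C and read at Ex 540/Em 590 nm.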
Assay [7] in a line: qHTS assay to test for compound auto fluorescence at 460 nm (blue) in HEK293 cells (AID 720678). Summed up: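 HEK293 cells (2,000/well, medium with 10% dialyzed FBS) attached 4-5 hr, then exposed to compound overnight at 37C, 5% CO2. Blue fluorescence read at 405/460 nm, with triamterene as reference fluorophore.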
A short description of assay [8]: qHTS assay to test for compound auto fluorescence at 590 nm (red) in HEK293 cells (AID 720679). The gist of the method:
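HEK293 cells (2,000/well, 10% dialyzed FBS) attached 4-5 hr, then dosed with compound or DMSO and incubated overnight at 37C, 5% CO2. Red fluorescence read at 540/590 nm, Rose Bengal sodium as reference fluorophore.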

The nature of assay [9]: qHTS assay to test for compound auto fluorescence at 535 nm (green) in HEK293 cells (AID 720680).
Assay [10] is described as follows: qHTS assay to test for compound auto fluorescence at 460 nm (blue) in HEK293 cell free culture (AID 720681). The gist of the method: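 Test compounds were pinned into cell-free culture medium (DMEM with 10% FBS) and fluorescence was read directly at Ex/Em 405/460 nm. Signals were expressed as fluorescence equivalents of triamterene, with DMSO vehicle as control.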

A short description of assay [11]: qHTS assay to test for compound auto fluorescence at 535 nm (green) in HEK293 cell free culture (AID 720682). Summed up:
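DMEM + 10% FBS, cell-free; cpd or DMSO pinned in; Ex485/Em535 read; output as fluorescein-equivalent signal.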

A short description of assay [12]: qHTS assay to test for compound auto fluorescence at 590 nm (red) in HEK293 cell free culture (AID 720683). Summed up: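 Tox21 10K library compounds were pinned into cell-free DMEM with 10% FBS and fluorescence was read at excitation 540 nm. Activity is expressed as Rose Bengal sodium equivalency.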
Assay [13] is described as follows: qHTS assay to test for compound auto fluorescence at 590 nm (red) in HepG2 cell free culture (AID 720684). The gist of the method: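 Measured in medium alone (MEM containing 10% FBS) following pintool addition of compound; emission at 590 nm with 540 nm excitation, referenced to Rose Bengal sodium.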
Assay [14] can be described thus: qHTS assay to test for compound auto fluorescence at 460 nm (blue) in HepG2 cell free culture (AID 720685). Summed up: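 Compound (23 nL) or DMSO pinned into cell-free MEM with 10% FBS; blue fluorescence read at 405/460 nm excitation/emission, expressed as auto-fluorescence equivalency to triamterene.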
Assay [15] in a line: qHTS assay to test for compound auto fluorescence at 535 nm (green) in HepG2 cell free culture (AID 720686).
The nature of assay [16]: qHTS assay to test for compound auto fluorescence at 460 nm (blue) in HepG2 cells (AID 720687). Summed up: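 Cells (2,000/well in MEM with 10% FBS) attached overnight at 37 C, then were exposed to compound or DMSO for 1 hr at 37 C, 5% CO2. Fluorescence read at Ex/Em 405/460 nm, expressed as triamterene-equivalent signal.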
For assay [17], the target named is Glucocorticoid receptor (Homo sapiens) (UniProt P04150). Briefly: qHTS assay to identify small molecule agonists of the glucocorticoid receptor (GR) signaling pathway (AID 720691; active = well fitted activation curve with a large enough effect in the signal ratio in the repeat runs, not every such curve was filed as active; the % refers to the signal ratio). The gist of the method: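 Beta-lactamase reporter activity, read as fluorescence intensity, was measured in GR-bla HeLa cells exposed to compounds for 18 h at 37 C and then loaded with LiveBLAzer B/G FRET substrate for 2 h at room temperature.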

For assay [18] the target is unchanged. Put plainly: qHTS assay to identify small molecule antagonists of the glucocorticoid receptor (GR) signaling pathway (AID 720692; active = well fitted inhibition curve with a large enough effect in the signal ratio in the repeat runs, not every such curve was filed as active; the % refers to the signal ratio; note: potency is the fitted concentration of half-maximal effect). The gist of the method:
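Fluorescence from cleaved LiveBLAzer B/G FRET substrate reports GRE-driven beta-lactamase in HeLa cells; compounds are tested against 5 nM dexamethasone (final) over 18 h at 37 C, substrate incubation 2 h at room temperature.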

Assay [19] in a line: qHTS assay for small molecule agonists of the p53 signaling pathway (AID 651631; calls by dose curve; note: nearly all actives have a fitted effect of over 15% in size). The gist of the method:
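Testing took place in human colorectal HCT-116 cells with stable p53RE-driven beta-lactamase. After 16 h of compound exposure at 37 °C, a FRET substrate was added and fluorescence recorded 2 h later.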

Assay [20] in a line: qHTS assay to test for compound auto fluorescence at 535 nm (green) in HepG2 cells (AID 720675).

Values joined by “and” are separate entries in the source; they are usually repeats but may differ in a detail not shown here. Identical values can stand only once. Inconclusive results are not listed. The source holds several records for some structures; these can differ, active in one and inactive in another. Active and inactive are the calls of the source. Unless noted, calls come from the whole dose curve; as a rule, active = well fitted curve in the direction sought with a large enough effect in the repeat runs; inconclusive = weak or mixed curves; inactive = no such curve, though single readings can be large; an effect the other way counts as inactive or inconclusive.

Glucocorticoid receptor (Homo sapiens), sequence (P04150 whole entry, looked up): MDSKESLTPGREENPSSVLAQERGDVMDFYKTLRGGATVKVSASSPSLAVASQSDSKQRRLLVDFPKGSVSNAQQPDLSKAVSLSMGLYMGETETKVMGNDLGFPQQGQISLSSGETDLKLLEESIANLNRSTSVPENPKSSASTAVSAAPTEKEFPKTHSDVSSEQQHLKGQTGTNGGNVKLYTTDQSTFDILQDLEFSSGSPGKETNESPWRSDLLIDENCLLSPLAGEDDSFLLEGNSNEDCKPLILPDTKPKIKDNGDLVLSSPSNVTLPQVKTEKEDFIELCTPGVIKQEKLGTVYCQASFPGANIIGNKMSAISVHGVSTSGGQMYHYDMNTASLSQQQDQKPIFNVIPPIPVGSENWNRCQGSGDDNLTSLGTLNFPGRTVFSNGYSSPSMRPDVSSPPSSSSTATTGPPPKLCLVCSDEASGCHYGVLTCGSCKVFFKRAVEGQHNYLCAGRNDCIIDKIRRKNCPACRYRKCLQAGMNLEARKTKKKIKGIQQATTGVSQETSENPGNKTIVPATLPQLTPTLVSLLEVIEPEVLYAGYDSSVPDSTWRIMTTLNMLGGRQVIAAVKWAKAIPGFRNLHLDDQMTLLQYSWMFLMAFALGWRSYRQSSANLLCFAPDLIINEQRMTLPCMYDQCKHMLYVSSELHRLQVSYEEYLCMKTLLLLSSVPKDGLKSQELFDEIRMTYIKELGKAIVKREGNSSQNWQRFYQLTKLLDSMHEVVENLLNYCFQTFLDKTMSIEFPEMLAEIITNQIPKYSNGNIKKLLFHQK

Consider `N[C@@H](Cc1c[nH]c2ccc(O)cc12)C(=O)O`, for which the Potency entry in assay [1], in [2], in [3], in assay [4], in assay [17] and in assay [18] was “inactive” throughout. Besides, the Potency in assay [5] was 26.6 µM (active) and 941 nM (active). For the same compound, the call in [6], in assay [7], in assay [8], in assay [9], in [10] and in assay [11] was inactive. Moreover, the compound was classed as inactive in assay [12], in assay [13], in assay [14], in [15] and in assay [16].
Take `CCCCOC(=O)CCCCCCCCC(=O)OCCCC`: the Potency result in assay [1], in [2], in [3], in assay [4], in assay [5] and in [18] was “inactive” throughout. Also, the compound was classed as inactive in [6], in assay [7], in assay [8], in assay [9], in assay [10] and in assay [11]. In addition, the result in assay [12], in [13], in assay [14], in assay [15] and in assay [16] was inactive.
In the case of `CN(C)C=O`, the Potency entry in assay [19], in assay [1], in assay [2] and in [3] was “inactive” in each case. The result in [20], in [7], in assay [8], in assay [9], in assay [10] and in [11] was inactive. Further, the result in [12], in assay [13], in [14], in assay [15] and in assay [16] was inactive.
In the case of `CC(C)(C)NCC(O)c1ccc(O)c(CO)c1` (stereo not given), the Potency result in [19], in assay [1], in assay [2], in [4], in assay [5] and in [17] was “inactive” throughout. Also, the Potency result in assay [18] was “inactive”. Besides, the compound was called inactive in assay [20], in assay [7], in assay [8], in assay [9], in assay [10] and in [11]. In addition, the result in assay [12], in assay [13], in [14], in assay [15] and in [16] was inactive.
Regarding `c1ccc2[nH]c(-c3cscn3)nc2c1`, the Potency result in assay [2], in assay [3], in assay [4] and in assay [18] was “inactive” throughout. Moreover, the compound was called inactive in [6], in assay [7], in assay [8], in assay [9], in assay [10] and in assay [11]. The compound was classed as inactive in assay [12], in assay [13], in assay [14], in assay [15] and in [16].
As for `COC1=CC(=O)C[C@@H](C)[C@]12Oc1c(Cl)c(OC)cc(OC)c1C2=O`, the Potency result in [3], in assay [4], in assay [5] and in [18] was “inactive” throughout. Also, the compound was called inactive in assay [7], in assay [8], in [9], in assay [10], in assay [11] and in assay [12]. In addition, the compound was called inactive in assay [13], in [14], in assay [15] and in assay [16].
In the case of `Cn1cnc2c1c(=O)[nH]c(=O)n2C`, the Potency entry in assay [1], in assay [2], in assay [3], in [4], in assay [5] and in [17] was “inactive” each time. In assay [18], the Potency entry is “inactive”. Further, the call in assay [7], in assay [8], in [9], in assay [10], in assay [11] and in assay [12] was inactive. The call in [13], in assay [14], in assay [15] and in assay [16] was inactive.
As to `O=C(OCc1ccccc1)c1ccccc1`, the Potency entry in [1], in [2], in [3], in assay [4], in [5] and in assay [17] was “inactive” throughout. Besides, the Potency entry in assay [18] is “inactive”. In addition, the outcome in assay [7], in assay [8], in [9], in assay [10], in assay [11] and in assay [12] was inactive. In addition, the result in assay [13], in [14], in [15] and in assay [16] was inactive.
As to `NCCNc1cccc2ccccc12`, the Potency result in assay [1], in assay [2], in [3], in assay [4], in assay [17] and in [18] was “inactive” in each case. Further, the compound was called inactive in [6], in [20], in assay [7], in assay [8], in assay [9] and in assay [10]. Also, the compound was called inactive in assay [11], in [12], in assay [13], in assay [14], in assay [15] and in [16].
On to `COc1cc2c(c(OC)c1OC)-c1ccc(OC)c(=O)cc1[C@@H](NC(C)=O)CC2`, for which the Potency in assay [1] was 266 nM (active) and 48 nM (active) and 54.5 nM (active); in [3] it was 335 nM (active) and 9.6 nM (active) and 7.7 nM (active); in assay [5], 3.35 µM (active) and 1.52 µM (active) and 1.37 µM (active). The Potency entry in assay [2] and in assay [4] was “inactive” in each case. The outcome in [6], in assay [7], in assay [8], in assay [9], in assay [10] and in [11] was inactive. In addition, the call in assay [12], in assay [13], in assay [14], in assay [15] and in [16] was inactive.
For the compound `CC1=C(/C=C/C(C)=C/C=C/C(C)=C/C(=O)O)C(C)(C)CCC1`, the Potency result in assay [1], in assay [3] and in assay [4] was “inactive” each time. Besides, the Potency entry in [2] is “inactive and 68.7 µM (active)”; in assay [5] it was “inactive and 27.3 µM (active)”; in [18], 54.9 µM (active). Also, the outcome in assay [7], in assay [8], in assay [9], in assay [10], in assay [11] and in assay [12] was inactive. Also, the compound was classed as inactive in [13], in assay [14], in [15] and in assay [16].
Consider `N[C@@H](Cc1c[nH]c2ccccc12)C(=O)O`, for which the Potency result in [2], in assay [3], in assay [4], in [5] and in [18] was “inactive” each time. For the same compound, the call in assay [20], in [7], in assay [8], in assay [9], in [10] and in assay [11] was inactive. The result in assay [12], in [13], in [14], in assay [15] and in [16] was inactive.
As to `O=C1OC(c2ccc(O)cc2)(c2ccc(O)cc2)c2ccccc21`, the Potency entry in assay [1], in [2], in [3] and in [4] was “inactive” each time. Besides, the Potency in assay [5] was 21.1 µM (active) and 48.2 µM (active) and 68.6 µM (active). Moreover, the compound was classed as inactive in assay [6], in [7], in assay [8], in assay [9], in assay [10] and in assay [11]. For the same compound, the outcome in [12], in assay [13], in assay [14], in assay [15] and in assay [16] was inactive.
Consider `COc1cc(O)c(C(=O)c2ccccc2)cc1S(=O)(=O)O`, for which the Potency result in assay [1], in assay [2], in [3], in assay [4] and in [5] was “inactive” in each case. In addition, the call in assay [6], in assay [20], in assay [7], in assay [8], in assay [9] and in assay [10] was inactive. Besides, the compound was called inactive in [11], in assay [12], in [13], in [14], in [15] and in assay [16].
